High-throughput results from PubChem BioAssay.
Most compounds without a hit are left out; they make up all but 0.18% or so of the library.
Bfl-1 Bim block = human Bim-Bfl-1 interaction inhibition; Q16548; Bead-based flow cytometry, Bim-Bfl-1 binding inhibition; inhibition, % at 10 µM; 190,000 tested, 0.12% active;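 note: 0% = wells without compound plus tracer and 100% = blocker peptide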
Bim-Bcl-B = disrupts Bim peptide binding to human Bcl-B; bead-based flow cytometry; inhibition, % at 10 µM; 190,000 tested, 0.073% active; AID 951;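 note: 0% = tracer peptide without compound and 100% = reference inhibitor peptide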
Bcl-2 Bim block = human Bim-Bcl-2 interaction inhibition. P10415. Bead-based flow cytometry, Bim peptide-Bcl-2 binding. inhibition, % at 10 µM. 190,000 tested, 0.06% active. AID 950; in the data active = inhibition above about 40%;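 note: 0% = no compound wells with probe peptide and 100% = reference peptide inhibitor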
Target sequence (P10415 whole entry, looked up): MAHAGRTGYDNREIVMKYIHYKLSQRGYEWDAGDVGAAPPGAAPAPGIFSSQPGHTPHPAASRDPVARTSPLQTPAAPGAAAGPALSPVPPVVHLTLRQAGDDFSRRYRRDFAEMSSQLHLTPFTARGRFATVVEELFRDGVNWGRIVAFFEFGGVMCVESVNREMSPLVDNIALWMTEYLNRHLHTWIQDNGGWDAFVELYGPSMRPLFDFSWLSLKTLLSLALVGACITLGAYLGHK
Bcl-W Bim block = human Bim-Bcl-W interaction inhibition; Q92843; bead-based flow cytometry, Bim peptide-Bcl-W binding; inhibition, % at 10 µM; 190,000 tested, 0.02% active; AID 952;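 note: 0% = bound tracer without compound and 100% = peptide blocker; higher means less fluorescent Bim peptide bound to Bcl-W beads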
Bim-Bcl-XL = inhibitors of Bim-Bcl-XL interaction, human; inhibition, % at 10 µM; 190,000 tested, 0.04% active; Bim peptide-Bcl-XL binding, bead flow cytometry, fluorescence; AID 1007
Target sequence (Q07817 whole entry, looked up): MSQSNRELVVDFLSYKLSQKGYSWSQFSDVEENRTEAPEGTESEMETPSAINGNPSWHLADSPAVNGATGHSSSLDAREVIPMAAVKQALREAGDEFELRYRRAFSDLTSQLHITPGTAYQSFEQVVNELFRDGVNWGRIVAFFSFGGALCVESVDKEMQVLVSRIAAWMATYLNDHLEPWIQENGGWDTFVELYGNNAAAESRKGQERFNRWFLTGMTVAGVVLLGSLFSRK
The depositor's hits bear a star. Cut-off read from the data, not from the text of the source, unless noted: active = inhibition above about 40%.

SMILES	Bfl-1 Bim block	Bim-Bcl-B	Bcl-2 Bim block	Bcl-W Bim block	Bim-Bcl-XL
CC(=O)NCCc1nc2cc(NC(=O)c3cccs3)ccc2n1C	-3	-1	-4	1	-1
COc1cc(OC)c([N+](=O)[O-])cc1/C=N/NC(=O)c1ccncc1	38	7	21	40*	13
O=S1(=O)N=C(N(CCO)/N=C/c2ccncc2)c2ccccc21	7	23	12	30	40*
C/C(=N\NC(=O)Cc1cccn1C)c1ccc2ccccc2c1	15	46*	50*	19	29
CN1CCC2(CC1)N=C(c1ccc(F)cc1)C(=S)N2C(=O)c1ccc(C(C)(C)C)cc1	-1	-7	-1	-8	-9
Cc1c(N2C(=O)c3ccc4c5c(ccc(c35)C2=O)CC4)c(=O)n(-c2ccccc2)n1C	3	58*	17	5	4
O=C(CN(C1CCCCC1)C1CCCCC1)N1CCc2ccccc2C1	-3	-3	4	2	-1
Cc1ccc(OC(=O)c2ccc3snnc3c2)cc1	62*	81*	81*	11	14
O=C(CCl)Nc1cn(-c2ccccc2)nc1-c1ccc(F)cc1	-3	-2	-3	-1	0
CC(C)=C1C(=O)NN(c2ccc(C)c(Cl)c2)C1=O	43*	56*	36	48*	50*
Cc1nc2ccc(NC(=O)c3ccc(Cl)c([N+](=O)[O-])c3)cc2s1	-5	-7	-6	-6	-7
COc1cc(NC(=O)c2ccc3c(c2)OCO3)c2ncccc2c1	0	-2	-3	0	-1
COc1ccccc1-n1c(-c2ccc(Cl)cc2)c[nH]c1=S	5	42*	0	-2	-5
Cn1c(CCNC(=O)C2CCCCC2)nc2cc(NC(=O)c3cccs3)ccc21	59*	86*	91*	8	15
Cc1c(N2C(=O)c3ccc(Br)cc3C2=O)c(=O)n(-c2ccccc2)n1C	-2	0	1	-4	-2
CCOC(=O)NC(O)C(=O)c1ccc(F)cc1 (configuration not stated)	-3	-6	0	-2	-2
NS(=O)(=O)c1ccc(NC(=S)Nc2ccn(Cc3cccc4ccccc34)n2)cc1	-7	-5	-7	-4	-5
O=C(Nc1ccc2nc(-c3ccco3)c(-c3ccco3)nc2c1)N1CCN(c2ccccn2)CC1	53*	1	25	28	12
CN(Cc1ccccc1)C(=O)c1[nH]cnc1C(=O)N[C@@H](CCCCNC(=O)OC(C)(C)C)C(=O)OC(C)(C)C	45*	73*	83*	0	6
COc1cccc(/C=N/Nc2nn3cnnc3c3ccccc23)c1	-12	17	-4	24	5
CC(C)(C)OC(=O)NCCCC[C@H](NC(=O)c1nc[nH]c1C(=O)NCc1ccccc1)C(=O)OC(C)(C)C	-4	0	0	0	1
COc1c(Br)cc(Br)cc1/C=N/NC(=O)c1ccncc1	-8	-6	-2	-1	-1
COc1ccc(N2C(=O)c3ccccc3C2=O)cc1	-6	-5	-2	-4	-4
CCc1cccc(CC)c1NC(=S)N1CCn2cccc2C1c1cccnc1 (configuration not stated)	25	49*	21	20	27
C=CCn1c(C)cc(-c2csc(N)n2)c1C	11	33	13	14	7
SMILES	Bfl-1 Bim block	Bim-Bcl-B	Bcl-2 Bim block	Bcl-W Bim block	Bim-Bcl-XL
NS(=O)(=O)c1ccc(Nc2nc3ccccc3nc2NS(=O)(=O)c2cccc([N+](=O)[O-])c2)cc1	-8	-2	-6	0	-3
CC(=O)NC(=O)Nc1sc(=S)n(C)c1C	56*	33	34	37	49*
CC1=C/C(=N\NC(=S)Nc2cccnc2)CC(C)(C)C1	-5	-8	-2	1	-3
O=C1S/C(=C/c2ccc(N3CCOCC3)o2)C(=O)N1Cc1ccc(F)cc1	27	-11	-2	7	5
O=C(O)CC1S/C(=N/N=C/C=C/c2ccccc2[N+](=O)[O-])NC1=O (configuration not stated)	46*	28	34	34	50*
Cc1cccc2c(N=Nc3ccc(S(=O)(=O)Nc4ccc(Cl)cc4)cc3[N+](=O)[O-])c(O)[nH]c12	4	4	0	0	-1
COc1ccc(CCCC(=O)NCc2ccccc2)cc1C	0	0	2	-2	0
COc1cc(/C=N/Nc2nn3cnnc3c3ccccc23)ccc1O	3	27	8	27	42*
CCCCc1ccc(NC(=S)NCc2ccc(OC)cc2)cc1	17	51*	44*	-1	-1
CCc1ccc(N2C(=O)C3C4CCC(C4=C(C)C)C3C2=O)cc1 (configuration not stated)	-1	-4	-2	-3	-2
Cc1cccc(N=Cc2cc3c(cc2[N+](=O)[O-])OCO3)c1	2	-1	0	0	0
CN(C)/C=C/C(=O)c1ccc(C(F)(F)F)cc1F	22	89*	74*	23	94*
O=C(c1ccccc1)c1c[nH]c(C(=O)NNc2ccccc2)c1	-6	0	1	0	-1
Cc1nc2ncccn2c1-c1csc(Nc2ccc(O)cc2)n1	19	33	13	35	62*
COc1ccc(Nc2nc(N3CCCC3)c3ccccc3n2)cc1	5	6	5	0	3
C1=CC2c3ccccc3NC(c3ccncc3)C2C1 (configuration not stated)	55*	9	18	14	8
Nn1c(SCC(=O)NC2CCCc3ccccc32)nnc1-c1ccc(Cl)cc1Cl (configuration not stated)	-7	-15	-5	-4	-7
Cc1ccc(C)n1-c1ccc(N2CCOCC2)cc1	6	40*	7	3	2
COc1ccc(NC(=O)/C(C#N)=C/c2c(C)nn(-c3ccc(F)cc3)c2Cl)cc1Cl	42*	29	32	20	32
O=C(COC(=O)c1c2c(nc3ccccc13)CCCCC2)c1ccc(Cl)s1	-2	-4	-3	-3	-4
CCCCC(C(=O)OCC)C(N)Cc1ccc(F)cc1 (configuration not stated)	7	76*	58*	24	83*
CCCn1c(C)cc(-c2csc(N)n2)c1C	30	46*	27	25	15
CCC(=O)OCCNc1cc(Sc2nc3ccccc3s2)c2nonc2c1[N+](=O)[O-]	54*	6	2	9	3
COc1ccc(NC(=S)NCCc2c(C)[nH]c3ccc(OC)cc23)cc1	-8	-2	-6	0	-1
Cc1ccc(-c2ccc(/C=C3\SC(N4CCOCC4)=NC3=O)o2)cc1	41*	2	17	17	11
SMILES	Bfl-1 Bim block	Bim-Bcl-B	Bcl-2 Bim block	Bcl-W Bim block	Bim-Bcl-XL
COCCN=c1scc(-c2ccccc2)n1/N=C/c1c[nH]c2ccccc12	-15	-13	-8	-6	-10
CN(NC(=O)/C=C/C(=O)O)c1ncc(C(F)(F)F)cc1Cl	-12	0	0	-1	-1
Cc1ccc(-c2csc(NC(=O)CCNC(=O)c3ccccc3Cl)n2)cc1	-11	-7	-8	-3	-6
CC(C)(C)c1ccc(-c2cn(-c3ccc(Br)cc3)c3[n+]2CCCS3)cc1	-1	-2	-1	0	-2
COc1ccc(N(C)C(=O)c2ccc3snnc3c2)cc1	-6	-4	-8	0	-4
COCCn1c(N)c(C(=O)Nc2sc3c(c2C(=O)OC)CCCC3)c2nc3ccccc3nc21	7	25	17	27	41*
